In all, about 100,000 compounds went through this assay and about 770 (0.77%) were called active. The sample as a whole holds a higher share of actives than the screen did. Values without a mark were called inactive. Cut-off read from the data, not from the text of the source: active = inhibition above about 50%; inactive = the rest.

In the assay the target is Gag-Pol polyprotein (Human immunodeficiency virus type 1 group M subtype B (isolate HXB2)) (UniProt P04585). The assay can be described thus: RNase H inhibition, HIV 1 Gag Pol polyprotein, FRET biochemical assay, screening (AID 372). As to conditions: HIV-1 RT RNase H, FRET RNA/DNA substrate fluorescence; at 10 µM; active compounds read high.
As a reminder, the inhibition is the share of the control response that was lost under treatment. For the compound `O=C1NC(=O)N(Cc2ccco2)C(=O)/C1=C\c1ccc(-c2cccc(Cl)c2Cl)o1`, the inhibition was 46%.
The same measure for `CCCCCN1C(=O)/C(=C2\SC(=S)N(c3ccc(Br)cc3)C2=O)c2ccccc21`: 16%; for `O=C(Nc1ccc(Cl)c(-c2nc3ncccc3o2)c1)c1ccc(Cl)cc1Cl`: 6%.
The same measure for `CCCOc1ncnc2sc3c(c12)CCCC3`: 12%; for `O=C(N/N=C/c1ccccc1Cl)c1cccc(Cl)c1`: 8%.
The result for `NN1C(=O)c2ccc3c4c(ccc(c24)C1=O)CC3` reads 0%; that for `Cc1ccc(C(=O)Nc2ccc3nn(-c4ccc(Cl)cc4)nc3c2)cc1[N+](=O)[O-]`, 51% (active).
Take `COc1ccc(N2C(=O)/C(=C\c3ccc(O)c(O)c3)SC2=S)cc1`: the inhibition was 77% (active).
Take `O=C(Nc1ccc(-c2cnc(-c3ccc(NC(=O)c4ccccc4)cc3)nc2)cc1)c1ccccc1`: the inhibition is 0%.
On to `Nc1nnc(SCC(=O)Nc2ccccc2-c2ccccc2)s1`, for which the inhibition was 0%.
The same measure for `O=C(O/N=C(/c1ccccc1)c1ccncc1)c1ccc(Cl)cc1Cl`: 18%.
For the compound `Cc1c(CCNC(=O)c2ccccc2)c2ccccc2n1Cc1ccccc1`, the inhibition was 57% (active).
The result for `COc1ccc2oc(=O)c(C(=O)Nc3cccc(Cl)c3)cc2c1` reads 5%.
The result for `COc1ccc2ccccc2c1C=Nc1ccc(C)cc1O` reads 27%; that for `CC1=NN(c2nc(-c3ccc(F)cc3)cs2)C(=O)/C1=C\c1ccc(O)cc1`, 45%; that for `CCOC(=O)C1=C(C)N=c2s/c(=C\c3ccc(-c4ccc(C)c([N+](=O)[O-])c4)o3)c(=O)n2C1c1ccc(OC)c(OC)c1` (stereo unspecified), 18%.
For the compound `COc1ccc(C(=O)NC(=S)Nc2ccc(C)c(Cl)c2)cc1[N+](=O)[O-]`, the inhibition is 5%.
`CCOc1ccc(C(=O)Nc2ccc(NC(=O)c3ccccc3)cc2)cc1[N+](=O)[O-]`: the inhibition is 56% (active).
The result for `Oc1ccc(/C=N/Nc2nncc(-c3ccccc3)n2)cc1` reads 5%.
The same measure for `Oc1c(Br)cc(/C=N/Nc2nc(N3CCCCC3)nc(N3CCCCC3)n2)c(O)c1Br`: 29%.
The result for `Cc1ccc(-n2c(/C=C3/C(=O)N(C)c4ccc(Br)cc43)nc3ccccc3c2=O)cc1` reads 2%; that for `COc1cc(NC(=O)C(F)(F)F)c(Cl)cc1NC(=O)c1ccccc1`, 0%; that for `COc1ccc(-c2c(C#N)c(N)nc(SCC(=O)OCc3ccccc3)c2C#N)cc1`, 15%.
As to `CCc1c(C)sc(NC(=O)C2CCCCC2C(=O)O)c1C(N)=O` (stereo unspecified), the inhibition was 48%.
The result for `COC(=O)c1ccc(N2C(=O)C3C(C2=O)C2(c4ccccc4)C(=O)C3(c3ccccc3)C(c3ccc(OC)cc3)=C2c2ccc(OC)cc2)cc1` (stereo unspecified) reads 57% (active).
On to `O=C1NC(=O)N(c2cccc(Br)c2)C(=O)/C1=C/c1cc(Cl)c(O)c(Cl)c1`, for which the inhibition is 10%.
For `CCOc1ccc(N(CC(=O)NCCSCc2ccc(Cl)cc2)S(C)(=O)=O)cc1`, the inhibition was 22%.
The result for `O=C(Nc1nnc(-c2ccc3c(c2)OCO3)s1)c1sc2ccccc2c1Cl` reads 5%; that for `CC(C)COc1ccc(C(=O)Nc2ccc(-c3nc4ccccc4o3)cc2)cc1`, 64% (active).
The same measure for `CCOc1ccccc1OCCCCOc1cc(C)ccc1Cl`: 5%; for `CCOC(=O)c1ccc(-c2ccc(/C=C3\C(=O)N(c4ccc(S(N)(=O)=O)cc4)N=C3C)o2)cc1`: 36%; for `O=C(O)C1Nc2c(I)cccc2C2C=CCC12` (stereo unspecified): 30%.
The same measure for `O=C1NC(=S)N/C1=C/c1ccc(-c2cc([N+](=O)[O-])ccc2Cl)o1`: 50% (active); for `COc1cc(/C=N/N=C2/NC(=O)C(CC(=O)Nc3cccc(Cl)c3Cl)S2)ccc1O` (stereo unspecified): 5%; for `COc1cc(C(=O)Nc2ccc(NC(=O)c3ccccc3)cc2)cc(OC)c1OC`: 10%.
As to `O=C1c2ccc(-c3nc4ccccc4c(=O)o3)cc2C(=O)N1c1cccc(I)c1`, the inhibition was 0%.
The result for `Cc1cccc(/C=N/NC(=O)c2cc(O)cc(O)c2)c1` reads 0%; that for `CCN1C(=O)/C(=C\c2ccc(O)c(O)c2)SC1=S`, 81% (active).
The result for `Cc1ccc(-c2nc3ccccc3o2)cc1NC(=O)COc1ccccc1C` reads 50% (active); that for `CCn1c2ccccc2c2cc(C=Nc3ccc(C)c(F)c3)ccc21`, 0%; that for `COc1cccc(C(=O)Nc2ccc(-c3ccc(NC(=O)c4cccc(OC)c4)cc3)cc2)c1`, 2%.
On to `Cc1cc(/C=C2/SC(=S)NC2=O)c(C)n1-c1cccc(Cl)c1`, for which the inhibition was 8%.
`O=C(Nc1ccc2oc(-c3cccc(F)c3)nc2c1)c1sc2ccccc2c1Cl`: the inhibition was 52% (active).
The result for `CCOc1cc(C2C(C(=O)OCc3ccc(OC)cc3)=C(C)NC3=C2C(=O)CCC3)cc(Cl)c1O` (stereo unspecified) reads 2%; that for `CCOc1cc(C(=S)N2CCCCC2)ccc1O`, 8%.
With `Cc1ccc(/C=C2\C(=O)NC(=S)N(c3ccc(Br)cc3)C2=O)o1`, the inhibition was 32%.
For `CC(Oc1ccc(Br)cc1)C(=O)N/N=C/c1ccc(N(C)C)cc1` (stereo unspecified), the inhibition is 8%.
The same measure for `CCC1CCc2c(sc(NC(=O)c3cc([N+](=O)[O-])ccc3Cl)c2C(N)=O)C1` (stereo unspecified): 14%; for `Cc1c(O)ccc(C(=O)Cc2ccccc2Cl)c1O`: 10%; for `Cc1ccc(N2C(=O)CC(Cc3ccc(Cl)cc3)C2=O)cc1C` (stereo unspecified): 5%.
The same measure for `O=C(Cc1ccc(Cl)cc1)Nc1ccc2oc(-c3cccc(Cl)c3)nc2c1`: 52% (active).
The result for `Cc1ccc(C)c(OCCOc2c(Cl)cc(Cl)cc2/C=C2\SC(=S)NC2=O)c1` reads 33%; that for `O=[N+]([O-])c1cc(Cl)c(-c2ccco2)c(Cl)c1`, 57% (active).
In the case of `Cc1ccc(C(C)C)c(OCC(=O)N2CCN(c3ccc([N+](=O)[O-])cc3Cl)CC2)c1`, the inhibition is 21%.
In the case of `O=C(/C=C/c1ccco1)Nc1ccc2oc(-c3ccccc3)nc2c1`, the inhibition was 15%.
The same measure for `COc1ccc(/C=N/Nc2ccc([N+](=O)[O-])cc2)cc1Br`: 7%; for `COc1ccc(CC(=O)N2CCCc3ccccc32)cc1OC`: 5%.
The same measure for `Cc1ccc(-c2n[nH]c(=S)n2/N=C/c2ccc(O)cc2)cc1`: 9%; for `CCOC(=O)Cc1csc(NC(=O)COc2c(C)cccc2C)n1`: 5%; for `COc1ccc(CNC(=O)N2CCOCC2)cc1`: 20%.
The result for `Cc1ccccc1OCCOc1ccc(Br)cc1/C=C1\SC(N)=NC1=O` reads 33%; that for `Cc1nc(=O)c(-c2ccccc2)c(C)n1-c1ccc(C(=O)O)c(O)c1`, 0%.
Regarding `O=C(/C=C\Nc1ccccn1)c1ccc(Cl)cc1`, the inhibition was 9%.
Take `O=C(NC(=S)Nc1cccc(NC(=O)c2ccc(Cl)cc2Cl)c1)c1ccco1`: the inhibition was 11%.
The result for `CCOC(=O)C1=C(C)N=c2s/c(=C\c3ccc(-c4ccc([N+](=O)[O-])cc4)o3)c(=O)n2C1c1ccc2c(c1)OCO2` (stereo unspecified) reads 41%; that for `COc1ccc(CNC(=O)C(=O)NCc2ccc(Cl)cc2)cc1`, 15%.
The result for `O=C(NNC(=O)c1cccc(C(=O)NNC(=O)c2ccc(Br)cc2)c1)c1ccc(Br)cc1` reads 53% (active); that for `O=C(Nc1ccc2oc(-c3ccc(Cl)c(Cl)c3)nc2c1)c1ccc(F)cc1`, 60% (active); that for `N#CC1=C(N)Oc2cc(N)ccc2C1c1cccc(Oc2ccccc2)c1` (stereo unspecified), 5%.
The same measure for `O=C1c2ccccc2NC(c2ccccc2O)N1c1ccc(Cl)cc1` (stereo unspecified): 12%; for `COc1ccc(C(=O)Nc2ccc3nn(-c4ccc(F)cc4)nc3c2)cc1`: 0%.
With `O=C(O)CCCCCN1C(=O)C(=O)/C(=C(/O)c2ccc(Cl)cc2)C1c1ccccc1` (stereo unspecified), the inhibition is 13%.
The same measure for `CCCCSc1nc(C)c(C(C)=O)cc1C#N`: 8%; for `O=C1NC(=O)N(c2ccccc2F)C(=O)/C1=C/c1ccc(I)o1`: 0%.
The same measure for `COc1ccc(-n2nc3cc(C)c(NC(=O)c4ccc(-c5ccc([N+](=O)[O-])cc5OC)o4)cc3n2)cc1`: 54% (active).
Take `O=[N+]([O-])c1ccccc1S(=O)(=O)Nc1ccc(S(=O)(=O)N2CCOCC2)cc1`: the inhibition is 51% (active).
The same measure for `COc1cc(OC)c(/C=C2\C(=O)NC(=S)N(c3cccc(Cl)c3)C2=O)cc1Br`: 9%; for `O=C(O)C1CCC(c2ccccc2)CC1` (stereo unspecified): 4%; for `Cc1ccccc1/C=N/NC(=O)c1cc(O)cc(O)c1`: 2%.
The result for `COc1ccc(C(=O)Nc2cccc(/C=C/C(=O)c3ccccc3)c2)cc1OC` reads 3%; that for `NC1=NC(=O)/C(=C/c2cc(Br)ccc2OCc2ccccc2)S1`, 9%.
The same measure for `COc1cc(/C=C/c2nc3ccccc3c(=O)n2-c2ccccc2[N+](=O)[O-])ccc1O`: 35%.
For `O=C(Nc1ccc(Cl)cc1)c1ccc(Br)o1`, the inhibition was 8%.
The same measure for `CCOc1ccc(N(CC(=O)Nc2cccc(C(C)=O)c2)S(C)(=O)=O)cc1`: 51% (active); for `O=C1C(Cl)=C(Cl)C(=O)N1c1cc(Cl)ccc1Cl`: 4%; for `O=C(Nc1ccc(Cl)c([N+](=O)[O-])c1)c1ccc(-c2ccc(Cl)c(Cl)c2)o1`: 7%.
The same measure for `COc1cc(CN2CCN(C3CCCC(C)C3)CC2)cc(OC)c1OC` (stereo unspecified): 7%; for `CC(=O)c1ccc(N2CCCCC2C)c(F)c1` (stereo unspecified): 0%.
The result for `O=[N+]([O-])c1ccc(C=Nn2c(-c3ccc(Cl)cc3Cl)n[nH]c2=S)cc1` reads 51% (active).
Consider `Cc1cc2nn(-c3ccc(Cl)cc3)nc2cc1NC(=O)c1ccccc1C`, for which the inhibition was 36%.
The same measure for `Cn1c(=O)c2c(nc(Sc3nc4ccccc4o3)n2C)n(C)c1=O`: 0%.
The same measure for `O=C(COc1ccc(Br)cc1Cl)NCc1cccnc1`: 0%; for `O=C1c2cccc3ccc(Cl)c(c23)C(=O)N1O`: 90% (active); for `COC(=O)C1=C(C)NC2=C(C(=O)CC(c3ccccc3)C2)C1c1cc(Br)c(O)c(OC)c1` (stereo unspecified): 15%.
The same measure for `O=C(Nc1ccc([N+](=O)[O-])cc1)c1ccc(-c2ccc(Cl)c(Cl)c2)o1`: 50% (active); for `COc1ccccc1N1CCN(C(=O)Cc2ccc(Cl)cc2)CC1`: 5%.
